# Only some compounds are listed: those with a hit (about 0.85% of all), similar ones and a draw of the others.
# RECQ1 helicase – inhibitors of human RECQ1 DNA helicase; P46063; RECQ1 DNA unwinding, red fluorescence kinetic read; Potency, µM (highest dose often 57.3 µM), hits mostly inhibitors; actives 0.54% (n = 240,000); AID 2549; further: nearly all actives have a fitted effect of over 30% in size
#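 50 nM RECQ1T1 preincubated 15 min with compound in Tris pH 8.0 buffer with MgCl2, DTT, Tween-20 and 2.5 ug/ml poly(dI-dC); started with 200 nM TAMRA/BHQ-2 forked duplex and 2 mM ATP. Unwinding read as fluorescence (525/598 nm), two reads 2 h apart.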
# BLM inh – Bloom syndrome helicase (human) inhibition; P54132; recombinant BLM DNA unwinding, fluorescence dequenching; Potency, µM (highest dose often 56.1 µM), hits mostly inhibitors; actives 0.2% (n = 350,000); further: nearly all actives have a fitted effect of over 35% in size
# Target sequence (P54132 whole entry, looked up): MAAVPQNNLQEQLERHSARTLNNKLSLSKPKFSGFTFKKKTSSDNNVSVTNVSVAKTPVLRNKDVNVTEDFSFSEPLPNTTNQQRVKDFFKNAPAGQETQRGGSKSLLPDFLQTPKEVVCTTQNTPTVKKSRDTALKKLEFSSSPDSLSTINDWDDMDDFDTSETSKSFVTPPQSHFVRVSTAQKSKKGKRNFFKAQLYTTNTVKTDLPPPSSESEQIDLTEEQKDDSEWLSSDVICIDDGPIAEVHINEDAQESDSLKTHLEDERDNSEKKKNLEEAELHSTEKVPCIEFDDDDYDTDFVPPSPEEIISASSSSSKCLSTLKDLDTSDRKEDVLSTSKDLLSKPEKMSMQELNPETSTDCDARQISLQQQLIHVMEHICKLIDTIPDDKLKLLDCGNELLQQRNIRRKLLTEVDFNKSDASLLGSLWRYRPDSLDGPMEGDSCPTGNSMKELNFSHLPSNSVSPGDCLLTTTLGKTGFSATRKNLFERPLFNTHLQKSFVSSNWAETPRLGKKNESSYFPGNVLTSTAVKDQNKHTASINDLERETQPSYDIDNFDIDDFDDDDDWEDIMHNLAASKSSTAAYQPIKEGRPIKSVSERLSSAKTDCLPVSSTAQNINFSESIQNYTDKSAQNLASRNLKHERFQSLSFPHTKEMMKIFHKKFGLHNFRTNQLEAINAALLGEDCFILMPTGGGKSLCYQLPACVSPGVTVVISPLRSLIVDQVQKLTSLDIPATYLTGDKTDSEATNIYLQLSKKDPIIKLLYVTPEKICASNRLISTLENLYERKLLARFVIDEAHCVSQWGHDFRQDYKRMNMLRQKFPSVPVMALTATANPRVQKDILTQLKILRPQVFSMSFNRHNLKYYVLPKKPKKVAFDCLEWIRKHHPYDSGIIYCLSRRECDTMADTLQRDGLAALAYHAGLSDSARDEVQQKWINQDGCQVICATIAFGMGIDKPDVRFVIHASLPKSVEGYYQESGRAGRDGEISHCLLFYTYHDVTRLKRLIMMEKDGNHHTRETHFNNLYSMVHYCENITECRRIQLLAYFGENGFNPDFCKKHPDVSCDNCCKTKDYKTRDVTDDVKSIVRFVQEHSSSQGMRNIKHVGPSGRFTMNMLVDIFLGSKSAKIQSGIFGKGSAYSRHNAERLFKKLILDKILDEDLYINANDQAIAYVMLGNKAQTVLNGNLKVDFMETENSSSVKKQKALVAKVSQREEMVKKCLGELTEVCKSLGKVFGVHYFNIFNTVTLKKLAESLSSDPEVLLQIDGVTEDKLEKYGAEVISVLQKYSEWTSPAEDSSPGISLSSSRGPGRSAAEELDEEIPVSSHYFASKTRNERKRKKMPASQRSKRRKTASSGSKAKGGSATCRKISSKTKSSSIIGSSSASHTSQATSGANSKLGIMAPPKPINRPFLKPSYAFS
# GLS inhibitor – inhibitors of human glutaminase (GLS) | GLS enzymatic activity, qHTS titration | Potency, µM (series often up to 45.5 µM), most hits filed as inhibitors | actives 0.21% (n = 410,000) | O94925
#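 Human kidney-isoform GLS in 45 mM KH2PO4 pH 8.2, 0.02% Tween-20, with compound, started with 1mM L-Glutamine (added stock). Glutamate oxidase/HRP/Amplex red coupled fluorescence read at start and after 30 min at RT.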
# APE1 inh-1 – APE1 (human) endonuclease inhibition; P27695; recombinant APE1, TAMRA/BHQ-2 abasic DNA cleavage fluorescence; Potency, µM (series often up to 65.8 µM), usual class: inhibitors; actives 0.35% (n = 350,000); AID 2517; further: nearly all actives have a fitted effect of over 55% in size
#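 APE1 at 0.75 nM preincubated 15 min at room temperature with compound. Reaction then started with 50 nM double-stranded THF-abasic substrate labelled with TAMRA/BHQ-2, and 525/598 nm fluorescence read kinetically. Activity taken as third-minus-first read difference, normalized to DMSO and NSC13755 controls.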
# TDP1 inh – inhibitors of human tyrosyl-DNA phosphodiesterase TDP1; Q9NUW8; recombinant TDP1, AlphaScreen DNA substrate cleavage; Potency, µM (doses to about 130 µM), hits mostly inhibitors; actives 0.28% (n = 350,000); further: nearly all actives have a fitted effect of over 40% in size
#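 E. coli-derived human Tdp1, 1 nM final. Cpd preinc 15 min RT; substrate 15 nM final, 5 min RT; AS bead mix 10 ug/ml final, 10 min RT. Signal loss = tyrosine-FITC cleavage. No-enzyme wells = max signal.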
# PGK inhibitor – T. brucei PGK inhibition; P07378; PGK/GAPDH coupled, Kinase-Glo luminescence, 60 min; Potency, µM (doses to about 57.5 µM), actives largely listed as inhibitors; actives 0.043% (n = 380,000); further: nearly all actives have a fitted effect of over 60% in size
#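 Recombinant glycosomal PGK reaction used 1,3-bisphosphoglycerate generated in-well by GAPDH (100nM final) in 100mM TEA pH 7.6, 5mM MgCl2, 0.01% Tween-20. After 60 minutes at room temperature, ATP was read by Kinase-Glo Plus luminescence end-point.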
# DNA dye displace – DNA dye displacement counter-screen activity; shares compounds with APE1 inh-1; DNA fluorescent dye displacement counterscreen, fluorescence; Potency, µM (top dose mostly 28.5 µM), actives largely listed as inhibitors; actives 7% (n = 480); AID 2564;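 further: loss of thiazole orange fluorescence as the dye is displaced from duplex DNA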
# EndoIV counter – blocks E. coli endonuclease IV DNA cleavage; shares compounds with APE1 inh-1; E. coli Endo IV, fluorogenic AP-site DNA cleavage; Potency, µM (top dose mostly 27.1 µM), hits mostly inhibitors; actives 4% (n = 560); AID 2565
# APE1 inh-2 – APE1 (human) endonuclease inhibition, confirmation. purified APE1, fluorogenic abasic-site DNA cleavage. AID 2572. actives 44% (n = 750). Potency, µM (highest dose often 57.1 µM), most hits filed as inhibitors. shares compounds with APE1 inh-1; further: nearly all actives have a fitted effect of over 30% in size
# APE1 FP inh – displaces DNA from human APE1 in FP assay; APE1 binding to TAMRA-labelled double-stranded DNA, fluorescence polarization displacement; actives 7% (n = 480); AID 2573; Potency, µM (highest dose often 28.5 µM), usual class: inhibitors; shares compounds with APE1 inh-1
# Hits are given with their value; 0 = inactive; ? = inconclusive; - = not tested or not shown; [ ] = another dose, or the depositor's remark. The call rests on the fitted dose curve; in most records, active means well fitted curve in the direction sought with a large enough effect; inconclusive means small, poorly fitted or top-dose-only effect, or another doubt; inactive means no such curve, though single readings can be large; an effect the other way counts as inactive or inconclusive.
SMILES,RECQ1 helicase,BLM inh,GLS inhibitor,APE1 inh-1,TDP1 inh,PGK inhibitor,EndoIV counter,APE1 inh-2,others
O=C1CC2(CCCC2)CC(=O)N1CCCCNCC1COc2ccccc2O1 (configuration not stated),0,-,-,0,0,-,-,-,
O=C(NCc1ccco1)C(=O)NCC1OCCN1S(=O)(=O)c1ccc(F)cc1 (configuration not stated),0,0,0,0,0,0,-,-,
Oc1cc(O)c2c(c1)O[C@H](c1ccc(O)c(O)c1)[C@H](O)C2,0,0,0,0,0[21 µM],0,0,0,DNA dye displace=0;APE1 FP inh=?
Nc1ccc(Nc2ccccc2N)cc1,0,?,0,0,0,0,-,-,
CSCC[C@H](NC(=O)[C@H](CC(C)C)NC(=O)[C@@H]1CCCN1C(=O)[C@H](Cc1ccccc1)NC(=O)[C@H](Cc1ccccc1)NC(=O)[C@@H]1CCC(=O)N1)C(N)=O,0,0,-,0,0,-,-,-,
COc1cccc(C(=O)CC2c3c(c(Br)c4c(c3OC)OCO4)CCN2C)c1 (configuration not stated),0,0,-,?,0,-,-,-,
COc1cc(N)c(Cl)cc1C(=O)OCCN1CCCCC1,0,0,-,?,0,-,0,0,DNA dye displace=0;APE1 FP inh=0
CC(=O)NNC(=O)N1Cc2ccccc2Oc2ccc(Cl)cc21,0,0,0,0,0,0,0,0,
NC(=O)C1CCN(c2nc(-c3ccc4c(c3)OCO4)cs2)CC1,-,-,-,0,-,-,-,-,
C[C@H](NC(=O)[C@@H](N)Cc1ccc(O)cc1)C(=O)NCC(=O)N[C@H]1CSSC[C@@H](C(=O)O)NC(=O)[C@H](CO)NC(=O)[C@H]([C@@H](C)O)NC(=O)[C@H](Cc2ccccc2)NC(=O)[C@H]([C@@H](C)O)NC(=O)[C@H](CCCCN)NC(=O)[C@@H](Cc2c[nH]c3ccccc23)NC(=O)[C@H](Cc2ccccc2)NC(=O)[C@H](Cc2ccccc2)NC(=O)[C@H](CC(N)=O)NC(=O)[C@H](CCCCN)NC1=O,0,0,-,0,0,-,-,-,
O=C(CN1c2ccccc2Sc2ccccc21)NNC(=S)Nc1ccc(Cl)cc1Cl,0,0,0,0,0,0,-,-,
Cc1cc(/C=N/NC(=O)c2cccc(N(C)C)c2)c(C)n1-c1cc(C(=O)O)cc(C(=O)O)c1,0,0,0,28.2µM,-,0,0,?,DNA dye displace=0;APE1 FP inh=0
Cc1cccc(NC(=O)CN2C(=O)S/C(=C\c3ccc(-c4cccc(C(=O)O)c4C)o3)C2=O)c1,0,?,0,?,25.1µM,0,-,25.1µM,
Cc1cc2c(NC(=O)Nc3ccc(C(C)(C)C)cc3)cccc2nn1,0,0,0,0,0,0,-,-,
CCC1CCCCC1,0,0,-,0,0,-,-,-,
O=C1CNC(=O)/C1=C/c1ccc(O)cc1,0,0,0,0.89µM,0,0,0,?,DNA dye displace=0;APE1 FP inh=0
COc1ccc(OCC(=O)OCCN2C(=O)c3ccccc3C2=O)cc1,0,0,-,?,-,0,0,?,DNA dye displace=0;APE1 FP inh=0
O=C(CSc1nc2ccccc2c(=O)[nH]1)Nc1ccc([N+](=O)[O-])cc1,-,-,0,0,0,0,-,-,
O=C(CSc1nc2ccccc2c(=O)[nH]1)Nc1ccc(C(=O)O)cc1,0,0,0,0,50µM,0,-,0,
O=S(=O)(c1cccc(F)c1)N1CCN(S(=O)(=O)c2ccc3c(c2)OCCO3)CC1,-,-,-,-,0,-,-,-,
Cc1c(-c2ccc(Cl)cc2)oc(=O)c2c(N)n(-c3ccccc3)nc12,0,?,?,0,50.1µM,0,-,?,
COc1cc(OC)cc(C2=Nn3c(nnc3-c3cccc(OC)c3)SC2)c1,0,0,-,0,0,-,-,-,
O=c1cc(-c2ccccc2)oc2ccc(O)cc12,0,0,0,0,0,0,-,-,
Cc1ccccc1-c1ccc2ncnc(NCc3cccs3)c2c1,?,0,-,7.1µM,-,-,0,14µM,DNA dye displace=?;APE1 FP inh=0
O=C(OC1Cc2c(O)cc(O)cc2OC1c1cc(O)c(O)c(O)c1-c1c(C2Oc3cc(O)cc(O)c3CC2OC(=O)c2cc(O)c(O)c(O)c2)cc(O)c(O)c1O)c1cc(O)c(O)c(O)c1 (configuration not stated),4.5µM,7.9µM,-,0.13µM,-,-,28µM,0.32µM,
SMILES,RECQ1 helicase,BLM inh,GLS inhibitor,APE1 inh-1,TDP1 inh,PGK inhibitor,EndoIV counter,APE1 inh-2,others
O=C(CSc1nnc(-c2cccc(S(=O)(=O)N3CCCC3)c2)n1-c1ccccc1)Nc1ccc(C(=O)O)cc1,0,?,?,0,79µM,?,-,?,
CCOC(=O)N1Cc2cc3ccccc3nc2C1,-,-,0,-,-,0,-,-,
CC1=NN(c2ccc(C(=O)OC(C)C)cc2)C(=O)/C1=C\C=C\c1ccco1,0,0,0,0,0,0,-,-,
COC(=O)C(C(=O)OC)[C@@H]1c2ccccc2[C@H]2C(=C[C@@H](C)[C@H]3C(=O)N(c4ccccc4)C(=O)[C@H]32)N1C(=O)OC,0[11.5 µM],0[12.4 µM],-,0[12.4 µM],0[21 µM],-,-,-,
Cc1nc2ccc(NC(=S)N3CCOCC3)cc2nc1C,0,0,0,?,0,0,0,0,DNA dye displace=0;APE1 FP inh=0
Cc1ccc(C(=O)Nc2cccc(C(F)(F)F)c2)cc1Nc1ccccn1,0,0,0,35.5µM,0,0,0,?,DNA dye displace=0;APE1 FP inh=0
O=C(O)c1ccc(-n2cccc2/C=C2/NC(=O)N(c3cccc(Cl)c3)C2=O)cc1,22µM,0,?,2.8µM,1.6µM,?,0,13µM,DNA dye displace=?;APE1 FP inh=11µM
COc1ccc(/C=C/C(=O)c2c(OC)cc(O)cc2OC)cc1,0,0,-,0,0,-,-,-,
O=C(CNC(=O)c1ccc2ccccc2c1)OC(C(=O)Nc1cc(C(F)(F)F)ccc1Cl)c1ccccc1 (configuration not stated),-,-,-,-,0,-,-,-,
COc1ccc(C2Nc3ccccc3C(=O)N2Cc2ccccc2)cc1COc1ccc(Cl)cc1 (configuration not stated),-,-,-,-,0,-,-,-,
Cc1ccc(Nc2nc(-c3cccnc3)nc3ccccc23)cc1,0,0,0,0,-,0,-,-,
CC(C)(C)OC(=O)NCc1nnc(C(C(=O)OCc2ccccc2)c2ccccc2)s1 (configuration not stated),-,-,-,-,0,-,-,-,
O=C(CSc1nc(NS(=O)(=O)c2ccccc2)cc(=O)[nH]1)Nc1ccc(Cl)cc1,0,?,0,0,7.1µM,?,-,0,
Oc1ccccc1Oc1c(F)c(F)nc(N2CCCC2)c1F,0,0,0,?,0,0,0,?,DNA dye displace=0;APE1 FP inh=0
O=c1c(-c2cc(O)c(O)c(O)c2)coc2cc(O)c(O)c(O)c12,1.26µM,11.2µM,-,0.316µM,0.282µM,-,0,0.398µM,
C=C(Cl)COc1ccc2c(CCC)cc(=O)oc2c1,0,0,0,0,89µM,0,-,0,
COc1ccc2cc(CNc3ccc(C)cc3)c(=O)n(CC(=O)Nc3cccc(Cl)c3C)c2c1,-,0,0,-,0,0,-,-,
CCCCCC(=O)Cc1cc(O)cc(O)c1C(=O)Oc1cc(CC(=O)CCCCC)c(C(=O)O)c(OC)c1,0,0,-,0,0,-,-,-,
Nc1ccc(N2CCCCC2)cc1N1CCCCC1,0,0,0,0,0,0,-,-,
N#CC(C#N)=Cc1cccn1-c1ccc(C(=O)O)cc1,25µM,0,0,13µM,3.2µM,?,0,35µM,DNA dye displace=0;APE1 FP inh=0

# Screening results from PubChem BioAssay.
